This is an account of results in the supplement of paper PMC10338343.

± gives the standard deviation. Bounds are passed on as bounds.

The subject of this experiment is EfPiwi piRISC loaded with L1MC piRNA (26 nt). As to the kind of experiment: pre-steady-state target cleavage rate (min^-1); auxiliary factor: 500 nM Ephydatia muelleri Gtsf1; guide: L1MC piRNA 5'p-UAACUAAAUACUAUGCAAGCUGUAGG; MIWI and MILI are mouse PIWI proteins and EfPiwi is from a freshwater sponge; tags in brackets are library labels; higher = faster piRNA-guided slicing of the target. The procedure:
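Cleave-'n-Seq: a library of target RNAs (target site in constant flanks) at […] was incubated with 1 nM active freshwater sponge Ephydatia fluviatilis Piwi piRISC (synthetic 5'-monophosphorylated piRNA guide) with or without 500 nM EmGtsf1 at 33 °C for 1 min to 16 h. Uncleaved targets were sequenced and the pooled three trials fitted to a burst-and-steady-state model to give the pre-steady-state cleavage rate (min^-1). Sequence is the target site only. Fits with R² ≤ 0 are excluded.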
Consider UCCUGCUACAGCUUGCAUUGUAAUUAGUUA, for which the “pre-steady-state target cleavage rate” value is 0.00519 ± 0.0025.
With UCCUCCUACAGCUUGCUUAGUUUUUAGUUA the figure was 0.00738 ± 0.0023; with UCCUGCUACAGCUUGCAUAGUAUUUCGUUA, 0.00379 ± 0.0018; with UCCUCCUACAGGUUGCAUAGUAUUUAGAUA, 0.00362 ± 0.00095.
With UCCUCCUACAGGAAGCAUAGUAUUUAGUUA the figure was 0.0159 ± 0.0041; with UCCUGGAUGUGCAUGCAUAGUAUUUAGAAA, 0.00304 ± 0.0022.
The figure for UCCUGGAUGUCCUUGCAUAGUAUUUUAGUUA is 0.00287 ± 0.0028; for UCCUGGAACAUGCUUGCAUAGUAUUUAGUUA it is 0.0178 ± 0.0057; for UCCUGGAACAGCAUGCAUAGUUUUUAGUUA it is 0.00387 ± 0.0016.
Turning to UCCUCCUACAGCUUGCAUAGUUAUUUAGUUA, the “pre-steady-state target cleavage rate” value was 0.00556 ± 0.0031.
With UCCUGGUACAGCUUGGAUAGUAUUUAGUAA the figure was 0.00283 ± 0.0021; with UCCUGGAUGAGCUUGCAUAGUGUUUAGUUA, 0.00987 ± 0.0028.
Consider UCCUGGUAUAGCUUGCAUAGUAUUUAGUUA, for which the “pre-steady-state target cleavage rate” value was 0.0287 ± 0.0075.
The figure for UCCUGGAUCAGUUGCAUAGUAUUUAGUUA is 0.0258 ± 0.0051; for UCCUGGAACAGCUGCAUAGUAUUUAGUUA it is 0.0362 ± 0.0095; for UCCUGGAUGUCCUUGCAUAGUAUUUAUUUA it is 0.00464 ± 0.0036.
Regarding UCCUCCUACAGCUUGGAUAGUAAUUAGUUA, the “pre-steady-state target cleavage rate” value was found to be 0.0274 ± 0.0089.
With UCCUCCUUCAGCUUGCAUAGUAUUUAGAAA the figure was 0.00603 ± 0.0031; with UCCUGGUACUGCUUGCAUAGUAUAUAGUUA, 0.01 ± 0.0048.
With UCCUGGAUGUCGAACCCUAGUAUUUAGUUA the figure was < 0.0001; with UCCUGGUUCAGCUUGCUUAGUAUUUAGUUA, 0.0145 ± 0.0054.
Turning to UCCUGGAUGUGCUUGCAUAGUAGUUAGUUA, the “pre-steady-state target cleavage rate” value worked out at 0.0116 ± 0.0041.
With UCCUGGAACAGCUUGCAUAGUAUUUUGAUA the figure was 0.00265 ± 0.0024.
With UCCUCCUACAGCUUGCAUAGUAAAAUCAAA the figure was 0.0042 ± 0.0034; with UCCUGGAACAGCUUGUCAUAGUAUUUAGUUA, 0.0277 ± 0.0088.
The figure for UCCUGGAACAGCUUGCAUAGUAUAAUGUUA is 0.00416 ± 0.0026; for UCCUGGAUCACCUUGGAUAGUAUUUAGUUA it is 0.00371 ± 0.0037.
With UCCUGCUACAGCUAGCUUAGUAUUUAGUUA, the “pre-steady-state target cleavage rate” value was 0.00973 ± 0.0029.
With UCCUGGAUGAGCUUGAAUAGUAUUUAGUUA the figure was 0.00419 ± 0.0027; with UCCUGGAACACCUUGCUUAGUAUUUAGUUA, 0.0036 ± 0.0033.
As for UCCUCCUACAGCUUGCAUAGUAUAUUAGUUA, the “pre-steady-state target cleavage rate” value was 0.0567 ± 0.019.
The figure for UCCUGGAUCAGCUUGCAAAGUAUUUAGUAA is 0.00607 ± 0.0027; for UCCUCCUACAGGUUGCAUAGUAUUUUCAAA it is 0.00306 ± 0.0021.
The figure for UCCUGGAUGUGCUUGCAUAGUAUUUAGAAA is 0.00293 ± 0.0018; for UCCUGCUAGAGCUUGCAUAGAAUUUAGUUA it is 0.0043 ± 0.0014; for UCCUGGUACAGCUUGCAUGUAUUUAGUUA it is 0.0036 ± 0.0031.
On to UCCUGGAUCACGAUGCAUAGUAUUUAGUAA, for which the “pre-steady-state target cleavage rate” value worked out at 0.00397 ± 0.0033.
With UCCUGGAACAGCUUGCAUAGUAUAUAGAAA the figure was 0.00685 ± 0.0044; with UCCUCGUACAGGUUGCAUAGUAUUUAGUUA, 0.0399 ± 0.0088; with UCCUGGAUCAGCUUGCAUUGUAUUUAGUUA, 0.0179 ± 0.0038.
